Bioassay records from PubChem BioAssay.
HepG2 viability: kills HepG2 cells in TGF-b inhibitor counter-screen | 410,000 tested, 0.76% active | Potency, µM (titrated, usually from 46.1 µM), for inactives: at the highest dose activity change, negative = cytotoxicity, most hits filed as cytotoxic | HepG2 CAGA-GFP viability, ATP luminescence, 18 h
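CellTiter-Glo luminescence gave cytotoxicity after 18 hours at 37 degrees C. The cells were HepG2 CAGA-GFP in 1% FBS DMEM, stimulated with 500 pg/mL TGF-beta after compound addition. %Activity was normalised to no-cell wells (complete cell-killing) and DMSO (no toxicity), and curves were fitted and classified.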
TGFb SMAD3 inh: inhibitors of TGF-b signaling. HepG2 CAGA-GFP TGF-b/SMAD3 reporter, GFP fluorescence, 18 h; TGF-beta stimulated, 500 pg/mL final. Potency, µM (titrated, usually from 46.1 µM), inactives show at the highest dose activity, negative = inhibition, actives largely listed as inhibitors. 410,000 tested, 1.2% active. AID 588855; also: % is scaled to controls: 0 for no effect and ±100 for the full control effect; nearly all actives have a fitted effect of over 65% in size
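Read-out: total well GFP (ex488/em500-530) summed from mean per-cell fluorescence. Cells: HEPG2 CAGA-GFP, 1% FBS DMEM, 18 h at 37 degrees C with 500 pg/mL final TGF-beta. Unstimulated wells served as the full-inhibition control; stimulated DMSO wells = 0%.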
S2 tox: reduces viability in counter-screen for ATXN expression inhibitors; S2 cells (HEK-293 line with an ATXN2-luciferase reporter) viability, CellTiter-Fluor protease fluorescence, 24 h; Potency, µM (titrated, usually from 56.7 µM), actives largely listed as cytotoxic; 400,000 tested, 0.49% active; also: nearly all actives have a fitted effect of over 40% in size
ATXN2 expr inh: inhibitors of ATXN2 expression; HEK-293 ATXN2-luciferase reporter, luminescence, 24 h; Potency, µM (doses to about 57 µM), without a hit: top-dose activity change, negative = inhibition, usual class: inhibitors; 360,000 tested, 0.72% active; AID 1745845; also: % is scaled to controls: 0 for no effect and ±100 for the full control effect; nearly all actives have a fitted effect of over 55% in size
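qHTS (up to 57 uM final) was run with 24 h compound exposure of reporter cells at 37 °C. Each well was multiplexed: SteadyGlo luminescence measured ATXN2-luciferase expression after a fluorogenic Gly-Phe-AFC viability readout (25 uM final).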
* hit, by the source's call; ! = not confirmed by another sample. A selection: hits, their analogues and other compounds. The true share with any hit is near 2.3%. Calls follow the shape of the dose curve; as a rule, active = well fitted curve in the direction sought with a large enough effect; inconclusive = small, poorly fitted or top-dose-only effect, or another doubt; inactive = no such curve, though single readings can be large; an effect the other way counts as inactive or inconclusive. Potency is read from the fitted curve at half-maximal effect.

What do the screens show for `CCc1nc(N2CCN(C(C)=O)CC2)c2c3c(sc2n1)CC(C(C)(C)C)CC3` (centres undefined)?
HepG2 viability: -12%; TGFb SMAD3 inh: 4%; S2 tox: inconclusive

What do the screens show for `COc1ccc(/C=C/C(=O)Nc2ccc3nc(N4CCCCC4)cc(C)c3c2)cc1OC`?
HepG2 viability: -93%; TGFb SMAD3 inh: 13µM*; S2 tox: inconclusive; ATXN2 expr inh: inconclusive

What do the screens show for `O=C(Nc1nc2c(F)cccc2s1)c1ccc([N+](=O)[O-])o1`?
HepG2 viability: -20%; TGFb SMAD3 inh: 4%; S2 tox: inactive; ATXN2 expr inh: -13%

Results for CC(C)Cn1c(/C=N/Nc2nc3ccccc3[nH]2)nc2ccccc21 ?
HepG2 viability: -18%; TGFb SMAD3 inh: inconclusive; S2 tox: inconclusive; ATXN2 expr inh: 4.5µM*

Results for Cc1nc(-c2cccc(NC(=O)c3ccco3)c2)cs1 ?
HepG2 viability: -1%; TGFb SMAD3 inh: -9%; S2 tox: inactive; ATXN2 expr inh: 9%

What do the screens show for `CC1(C)CC(=O)C2=C(C1)NC(Nc1nc3ccccc3o1)=NC2c1cccc(O)c1` (centres undefined)?
HepG2 viability: -38%; TGFb SMAD3 inh: inconclusive

What do the screens show for `Cc1cc2oc(=O)c(CC(=O)NCCCO)c(C)c2c2occ(C(C)(C)C)c12`?
HepG2 viability: -27%; TGFb SMAD3 inh: -30%; S2 tox: inactive; ATXN2 expr inh: 5%

How did O=c1oc(-c2ccccc2)cc(Cl)c1Cl do in these assays?
HepG2 viability: -97%; TGFb SMAD3 inh: 11µM*; ATXN2 expr inh: inconclusive

What do the screens show for `CC(C)c1nn(-c2c(Cl)cccc2Cl)c2nc(Cc3ccc(OCCO)cc3)[nH]c(=O)c12`?
ATXN2 expr inh: 0.034µM*

Results for O=c1cc(-c2ccccc2Cl)oc2c(NS(=O)(=O)c3cc(Cl)cc(Cl)c3O)ccc(O)c12 ?
HepG2 viability: 10µM*; TGFb SMAD3 inh: 6.3µM*; S2 tox: 32µM*; ATXN2 expr inh: inconclusive

What do the screens show for `Cc1ncc(CO)c2c1Oc1nc(-c3ccccc3)nc(SCC(=O)Nc3cccc(O)c3)c1C2`?
HepG2 viability: -39%; TGFb SMAD3 inh: 13µM*; S2 tox: inconclusive

What do the screens show for `Cc1ccc(-c2nnc(Nc3ccc(O)cc3)c3ccccc23)cc1S(=O)(=O)N1CCCCC1`?
HepG2 viability: 24%; TGFb SMAD3 inh: 2µM*

How did CCOCc1cc(CN2CCN(c3ccccc3OC)CC2)c(O)c2ncccc12 do in these assays?
HepG2 viability: 1.6µM*

Results for C/C=C(\C)C(=O)NCCN1C2=NC[C@H](Cc3ccccc3)N2C[C@@H]1Cc1ccc(OC)cc1 ?
HepG2 viability: -18%; TGFb SMAD3 inh: -7%; S2 tox: inactive; ATXN2 expr inh: -12%

What do the screens show for `C[C@@H]1CN(Cc2ccc3c(c2)CN(Cc2cccc4cccnc24)CCO3)C[C@H](C)O1`?
S2 tox: inactive

How did COc1ccc(Cl)cc1C(=O)Nc1ccc(NC(C)=O)cc1 do in these assays?
HepG2 viability: 10%; TGFb SMAD3 inh: inconclusive; S2 tox: inactive; ATXN2 expr inh: -3%

Results for Cc1[nH]c2ccccc2c1C(=O)COC(=O)c1c(-c2c(F)cccc2Cl)noc1C ?
HepG2 viability: -6%; TGFb SMAD3 inh: 13µM*; S2 tox: inconclusive; ATXN2 expr inh: inconclusive

How did COc1cccc(-c2cc(C(=O)NCc3ccco3)c3ccccc3n2)c1 do in these assays?
HepG2 viability: -1%; TGFb SMAD3 inh: 5%; S2 tox: inactive; ATXN2 expr inh: 16%

How did COc1ccc(/C=N/Nc2nccnc2Cl)cc1 do in these assays?
HepG2 viability: 7.9µM*; TGFb SMAD3 inh: 0%; S2 tox: inactive; ATXN2 expr inh: -34%

How did COc1ccc(C(CCN2CCCCC2)c2c(OC)cc(OC)c3c(-c4ccccc4)cc(=O)oc23)cc1 (centres undefined) do in these assays?
HepG2 viability: 18µM*!; TGFb SMAD3 inh: inconclusive; S2 tox: 22µM*; ATXN2 expr inh: inconclusive

What do the screens show for `CCOC(=O)c1c(NC(=O)COc2ccc(F)cc2)sc2c1CCC(C)C2` (centres undefined)?
HepG2 viability: -10%; TGFb SMAD3 inh: 4%; S2 tox: inactive; ATXN2 expr inh: -7%

How did N#CN=c1snc(-c2ccccc2)n1-c1ccc(Cl)cc1 do in these assays?
HepG2 viability: -3%; TGFb SMAD3 inh: 0%

How did CC(C)(C)C(=O)NC(=S)NNC(=O)c1sc2ccccc2c1Cl do in these assays?
HepG2 viability: 11µM*; TGFb SMAD3 inh: -20%; ATXN2 expr inh: 18µM*

How did CC(C)c1ccc(CNc2nc(NCC3CC3)nc3ccsc23)cc1 do in these assays?
HepG2 viability: 14µM*; TGFb SMAD3 inh: inconclusive; ATXN2 expr inh: inconclusive

How did COc1ccc(NC(=O)CSc2nc(-c3cccs3)cc(C(F)(F)F)n2)cc1Cl do in these assays?
HepG2 viability: 3%; TGFb SMAD3 inh: -4%; S2 tox: inactive; ATXN2 expr inh: -14%

Results for Cc1cccc(C)c1Nc1sc(C(=O)c2ccccc2)c(N)c1C(=O)Nc1ccc(F)cc1 ?
HepG2 viability: -57%; TGFb SMAD3 inh: 11µM*; ATXN2 expr inh: inconclusive

What do the screens show for `O=C(N[C@@H]1C/C=C\C[C@@H](CC(=O)N(CCO)Cc2ccccc2)C(=O)NC[C@H](c2ccccc2)OC1=O)OCC1c2ccccc2-c2ccccc21`?
HepG2 viability: -60%; TGFb SMAD3 inh: inconclusive; S2 tox: inconclusive; ATXN2 expr inh: inconclusive

Results for Nc1cccc(/C=C2\C=Cc3ccccc32)c1 ?
HepG2 viability: 1%; TGFb SMAD3 inh: 11%

What do the screens show for `Cn1cc([N+](=O)[O-])c(C(=O)Nc2nc(-c3ccc(Cl)cc3)cs2)n1`?
HepG2 viability: 6.3µM*; TGFb SMAD3 inh: inconclusive; S2 tox: inactive; ATXN2 expr inh: 3%

How did COc1cc(-c2ccc(N=Nc3ccc4c(S(=O)(=O)O)cc(S(=O)(=O)O)c(N)c4c3O)c(OC)c2)ccc1N=Nc1ccc2c(S(=O)(=O)O)cc(S(=O)(=O)O)c(N)c2c1O do in these assays?
S2 tox: inactive

How did c1ccc(-c2nnc(-c3ccccn3)c(-c3ccccn3)n2)nc1 do in these assays?
HepG2 viability: -3%; TGFb SMAD3 inh: 7%; S2 tox: inactive; ATXN2 expr inh: -10%

Results for O=C1CCC(C(=O)OCC(=O)c2ccccc2)N1 (centres undefined) ?
HepG2 viability: -4%; TGFb SMAD3 inh: inconclusive; S2 tox: inactive; ATXN2 expr inh: -14%

What do the screens show for `CO[C@H]1C[C@@H]2CC[C@@H](C)[C@@](O)(O2)C(=O)C(=O)N2CCCC[C@H]2C(=O)O[C@H]([C@H](C)C[C@@H]2CC[C@@H](O)[C@H](OC)C2)CC(=O)[C@H](C)/C=C(/C)[C@@H](O)[C@@H](OC)C(=O)[C@H](C)C[C@H](C)C=C/C=C\C=C/1C`?
HepG2 viability: -28%; TGFb SMAD3 inh: 4.5µM*

How did CC(=O)[C@]1(O)Cc2c(O)c3c(c(O)c2[C@@H](O[C@H]2C[C@H](N)[C@@H](O)[C@H](C)O2)C1)C(=O)c1ccccc1C3=O do in these assays?
ATXN2 expr inh: 0.14µM*

Results for CCOc1c2c(c(-c3ccc4c(c3)OCO4)c3cc(OC)c(OC)cc13)C(=O)OC2 ?
HepG2 viability: -40%; TGFb SMAD3 inh: inconclusive

Results for COC(=O)CSCc1nc(-c2ccc(C(=O)OC)cc2)oc1C ?
HepG2 viability: -5%; TGFb SMAD3 inh: -2%; S2 tox: inactive; ATXN2 expr inh: 4.5µM*

What do the screens show for `CC(=O)C1=C(c2ccccc2)N(C(C)=O)n2c(nnc2C2CCCCC2)S1`?
HepG2 viability: 11µM*; TGFb SMAD3 inh: 11µM*

Results for CSc1ccc(/C=C/c2ccnc3ccccc23)cc1 ?
HepG2 viability: 7%; TGFb SMAD3 inh: -4%

Results for CCC(C(=O)NC(=O)NC(C)=O)c1ccccc1 (centres undefined) ?
S2 tox: inactive; ATXN2 expr inh: -3%
